Lassa entry inh: Lassa virus entry inhibition. Lassa virus pseudotype entry inhibition, cell reporter. AID 540256. 1.2% of 300,000 active. Potency, µM (doses to about 37.9 µM), for the others: at the top dose activity change, negative = inhibition, usual class: inhibitors; calls by dose curve; tested in HEK293 cells; note: potency is the fitted concentration of half-maximal effect; nearly all actives have a fitted effect of over 50% in size
VACV mCherry inh: vaccinia inhibition (mCherry reporter) | Potency, µM (series often up to 36.5 µM), for the others: at the highest dose activity change, negative = inhibition, hits mostly inhibitors | Vaccinia virus mCherry reporter infection, fluorescence | AID 720579 | 0.63% of 310,000 active; calls by dose curve; tested in A549 cells; note: potency is the fitted concentration of half-maximal effect; nearly all actives have a fitted effect of over 35% in size
HCMV inh: human cytomegalovirus inhibition; 4.5% of 410,000 active; activity change, negative = inhibition, % at 57.5 µM; HFF cells, HCMV-luciferase reporter, 72 h; stronger effect = lower value; in the data active = activity change below about -60%; inconclusive = no clear call, values can overlap the other calls; inactive = above about -39%
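Human foreskin fibroblasts infected with luciferase-reporter HCMV at MOI 1 PFU/cell, compounds at two doses. Luciferase measured 72 h post infection; normalized to buffer-only basal and Salinomycin (10uM) controls.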
Marburg entry inh: blocks Marburg virus binding to or entry into cells. Marburg virus pseudotyped entry inhibition, cell reporter. Potency, µM (highest dose often 37.8 µM), inactives show at the top dose activity change, negative = inhibition, most hits filed as inhibitors. 1.8% of 300,000 active. AID 540276; calls by dose curve; tested in HEK293 cells; note: potency is the fitted concentration of half-maximal effect
FMDV antiviral: blocks foot and mouth disease virus; Potency, µM (series often up to 57.9 µM), inactives show at the highest dose activity change, negative = inhibition, usual class: inhibitors; FMDV antiviral cell-based qHTS; 1.2% of 410,000 active; AID 1159524; calls by dose curve; tested in HEK293T cells; note: read-out not given here; potency is the fitted concentration of half-maximal effect; nearly all actives have a fitted effect of over 45% in size
VACV Venus inh: inhibitors of vaccinia virus (Venus reporter); Vaccinia virus Venus reporter expression, fluorescence; Potency, µM (doses to about 36.5 µM), for inactives: top-dose activity change, negative = inhibition, actives largely listed as inhibitors; 0.46% of 330,000 active; calls by dose curve; tested in A549 cells; note: potency is the fitted concentration of half-maximal effect; nearly all actives have a fitted effect of over 30% in size
* = called active by the depositor; i = inactive; u = inconclusive; x = not tested or not shown; + = active, no number; [ ] = remark or other dose. The list is not random: actives were taken first. Their share in the collection is about 6.5%. % is set by controls: 0 for no effect and ±100 for the full control effect.

SMILES	Lassa entry inh	VACV mCherry inh	HCMV inh	Marburg entry inh	FMDV antiviral	VACV Venus inh
Cc1ccc(CCNC(=O)c2cn(C)c3ccc(S(=O)(=O)N4CCC(C)CC4)cc3c2=O)cc1	2%[46.1 µM]	-16%	7	1%[46.1 µM]	8%	-10%
Cc1ccc(Cn2c(=O)c3cccnc3n(Cc3ccc(F)cc3)c2=O)cc1	x	-22%	7	3%[46.1 µM]	-27%	-2%
Cc1occc1C(=O)NNC(=S)NCc1ccc(Cl)cc1	x	-24%	-69*	x	u	-6%
CC(=O)NCCNC(=O)CCCn1c(=O)[nH]c2ccsc2c1=O	16%[46.1 µM]	-3%	1	2%[46.1 µM]	3%	-2%
COCCCNC(=O)c1ccc(Cn2c(=O)c3cccn3c3cccnc32)cc1	-18%[46.1 µM]	-27%	8	x	9%	-19%
CCN(CC)c1ccc(/C=N/NC(=O)CCC(=O)NCc2ccccc2)c(O)c1	u	10µM*	-16	u	14%	u
COc1ccc(S(=O)(=O)N2CCCCC2)cc1NC(=O)C1COc2ccccc2O1 (centres undefined)	u	-20%	-1	11µM*	u	-14%
CC(C)NC(=O)CCC(=O)N1Cc2ccccc2Oc2ncccc21	3%[46.1 µM]	-13%	0	x	-3%	-4%
CCN(CC(=O)NCc1cccs1)C(=O)CCCOc1ccc(C(C)(C)C)cc1	u	-7%	-105*	u	-19%	-18%
CCc1ccc(OC(C)c2nc(-c3ccc(-n4cccc4)cc3)no2)cc1 (centres undefined)	u	-12%[7.34 µM]	-25	-8%[46.1 µM]	-19%	-6%[7.34 µM]
CCN(CC)c1ccc(C=C2C(=O)NC(=S)NC2=O)cc1	x	x	-29	x	22µM*	x
N=C(N)SCc1ccccc1Cl	-8%	i	-24	8.2µM*	u	-6%
COc1ccc(OC)c2sc(NC(=O)c3ccc(Cl)s3)nc12	x	-16%	-8	x	0%	u
CCc1ccc(NC(=O)CSc2nc3n[nH]c(C)c3c(=N)n2-c2ccc(C)cc2)cc1	-3%[46.1 µM]	u	-91*	x	-6%	u
CCC(NC(=S)NCc1ccc(F)cc1)c1ccc(C)cc1 (centres undefined)	u	-24%	-35	10µM*	3%	-8%
COC(=O)[C@]1(C#N)[C@H](C)C(=O)N(Cc2ccccc2)[C@@H]1/C=C/c1ccccc1	x	x	-10	x	x	x
CSc1ccccc1NC(=O)C1=CC(c2ccc3c(c2)OCO3)=NS(=O)(=O)N1C	7%[46.1 µM]	-4%	-7	0%[46.1 µM]	-3%	-8%
NC(CC(=O)NC(c1ccccc1)(c1ccccc1)c1ccccc1)C(=O)O (centres undefined)	2%	-3%	-69*	-1%[46.1 µM]	2%	3%
O=c1c(N2CCN(c3cccc(Cl)c3)CC2)csc2ccc(Cl)cc12	-26%[46.1 µM]	-6%	36	x	-7%	-11%
O=C(NCCSCc1ccc(Cl)cc1)C1CCN(S(=O)(=O)Cc2ccccc2)CC1	17%[46.1 µM]	-3%	5	-6%[46.1 µM]	-8%	-8%
COc1ccccc1C(=O)Nc1ccc(NC(=O)c2ccco2)cn1	22%	i	17	u	27%	-13%
CCc1nc(N)nc(N)c1-c1ccc(NCCN)c([N+](=O)[O-])c1	x	u	-78*	x	-15%	4.5µM*
Cc1ccc(-c2onc(C)c2C)cc1S(=O)(=O)N1CCOc2ccccc21	x	x	+	x	0%	x
COc1ccc(C=CN(CCc2ccc(OC)c(OC)c2)C(=O)c2ccccn2)cc1	x	x	x	-11%[14.2 µM]	x	x
Cc1c(Cl)cccc1NC(=O)C(C)n1nc(C)c2c(C)n(-c3ccccc3)nc2c1=O (centres undefined)	0%[46.1 µM]	-8%	-2	x	-17%	-8%

Bioassay records: PubChem, National Center for Advancing Translational Sciences (NCATS)
